Several values for one entry are separate records, joined by “and”; a condition that tells them apart may be missing. Equal entries are not always repeated. Records with an inconclusive call do not appear. Activity calls are given as the source filed them. Unless noted, calls follow the shape of the dose curve; as a rule, active = well fitted curve in the direction sought with a large enough effect; inconclusive = small, poorly fitted or top-dose-only effect, or another doubt; inactive = no such curve, though single readings can be large; an effect the other way counts as inactive or inconclusive.

These results are taken from PubChem BioAssay (NCATS).

For test [1], the target named is Estrogen receptor (Homo sapiens) (UniProt P03372). As to the kind of experiment: qHTS assay for small molecule agonists of estrogen receptor alpha signaling (AID 588514; calls by dose curve; also: nearly all actives have a fitted effect of over 70% in size; also: potency is read from the fitted curve at half-maximal effect;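 as to activation: 0% = vehicle only and 100% = reference agonist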). The method, boiled down:
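Fluorescence from CCF4 cleavage reports ER-alpha-driven beta-lactamase expression in HEK 293 cells treated 18 hrs at 37 C. Data normalized to 17-beta-estradiol (20 nM) and DMSO, fitted to Hill equation.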

The nature of test [2]: qHTS assay for small molecule antagonists of peroxisome proliferator-activated receptor delta signaling (AID 588535; active = well fitted inhibition curve with a large enough effect in the signal ratio, with a control signal flat, not every such curve was filed as active; the % refers to the signal ratio;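 as to max response: cells co-treated with a PPAR-delta agonist as stimulator during compound exposure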). As to conditions: HEK293T PPARd-UAS-bla, beta-lactamase FRET ratio, 18 h; 460 nm channel. The gist of the method: (§1)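 Antagonist-mode qHTS using GeneBLAzer PPAR-delta-UAS-bla HEK293T cells; compound exposure 18 hrs at 37 C over a titration. Ratiometric CCF4 fluorescence at 460/530 nm; concentration-response points fitted to the Hill equation.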

Test [3] has as its target Peroxisome proliferator-activated receptor delta (Homo sapiens) (UniProt Q03181). The test is described as above. The method, boiled down:
as §1

In test [4] the target is Vitamin D3 receptor (Homo sapiens) (UniProt P11473). The test is described as follows: qHTS assay for small molecule antagonists of vitamin D receptor signaling (AID 588541; calls by dose curve;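 also: receptor activated by calcitriol during compound treatment; series mostly up to about 77 µM; % is scaled to controls: 0 for no effect and ±100 for the full control effect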). The gist of the method:
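Antagonist-mode beta-lactamase reporter assay: HEK293T VDR-UAS-bla cells were exposed to titrated compound alongside 1-alpha,25-dihydroxyvitamin D3 at 3 nM final for 16 h. Values were normalized to the 50 nM agonist control and DMSO basal, with IC50 and efficacy from Hill equation fits.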

The target of test [5] is Thyroid hormone receptor beta (Homo sapiens) (UniProt P10828). As to the kind of experiment: qHTS assay for small molecule agonists of thyroid hormone receptor beta signaling (AID 588545; calls by dose curve;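 also: 0% = DMSO only and 100% = 10 nM T3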). The gist of the method: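 Efficacy and EC50 values derive from Hill fits of qHTS titration data, normalized to 10 nM T3 and DMSO-only wells. HEK 293 reporter cells were stimulated for 18 hrs at 37 C, with beta-lactamase activity measured by CCF4 fluorescence.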

Test [6] in a line: qHTS assay for small molecule antagonists of retinoid X receptor alpha signaling (AID 588546; active = well fitted inhibition curve with a large enough effect in the signal ratio, with a control signal flat, not every such curve was filed as active; the % refers to the signal ratio;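 also: cells stimulated with 9-cis-retinoic acid as agonist; % is scaled to controls: 0 for no effect and ±100 for the full control effect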). As to conditions: HEK293T RXRa-UAS-bla, beta-lactamase ratio, antagonist mode; measured here: W530 green channel, cytotoxicity proxy. The method, boiled down:
(§2)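 Beta-lactamase reporter inhibition, read as CCF4 fluorescence ratio (ex 405, em 460/530 nm) after 2 h at RT. HEK293T UAS-bla cells, 2500/well, were stimulated with 9-cis-RA at 500 or 100 nM final alongside test compound for 18 h at 37 C.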

Test [7] has as its target Retinoic acid receptor RXR-alpha (Homo sapiens) (UniProt P19793). The description is as above. Particulars: HEK293T RXRa-UAS-bla, beta-lactamase ratio, antagonist mode. The gist of the method: as §2
Test [8] deals with Thyroid hormone receptor beta (Homo sapiens) (UniProt P10828). The test is described as follows: qHTS assay for small molecule antagonists of thyroid hormone receptor beta signaling (AID 588547; active = well fitted inhibition curve with a large enough effect in the signal ratio, with a control signal flat, not every such curve was filed as active; the % refers to the signal ratio;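 also: cells stimulated with 0.4 nM T3 agonist during compound exposure; series mostly up to about 77 µM; % is scaled to controls: 0 for no effect and ±100 for the full control effect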). As to conditions: TR-UAS-bla HEK293, beta-lactamase ratio, antagonist mode, 18 h. The method, boiled down:
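Inhibition of T3-driven (0.4nM final) beta-lactamase reporter activity was measured over 0.59 nM to 92 uM compound after 18 h at 37 C. The cells were GripTite HEK293 TR-UAS-bla in charcoal/dextran-stripped serum, with CCF4 ratio read-out and IC50 from Hill fits.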

Test [9] is described as follows: qHTS assay for small molecule activators of the p53 signaling pathway (AID 651743; active = well fitted activation curve with a large enough effect in the signal ratio, not every such curve was filed as active; the % refers to the signal ratio; also: series mostly up to about 92 µM; % of control where 0% means no effect). As to conditions: HCT-116 p53RE-bla, beta-lactamase FRET ratio, 16 h; activation: stronger effect = higher value. The method, boiled down:
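A beta-lactamase reporter under p53 response element control, stably carried by HCT-116 cells, reported pathway activation. Test compounds were applied for 16 hours at 37 C, and fluorescence was measured 2 hours after adding the B/G FRET substrate.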

The nature of test [10]: qHTS assay for environmental chemicals that activate the Aryl hydrocarbon Receptor (AhR) signaling pathway (AID 651777). Also: % of control where 0% means no effect; nearly all actives have a fitted effect of over 15% in size. As to conditions: 1A2-DRE human hepatoma cells, luciferase, 24 h; activation: stronger effect = higher value. The gist of the method:
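Stable CYP1A2 promoter/DRE-luciferase human hepatoma line treated 24 hr; One-Glo luminescence, 30 min RT.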

Test [11] addresses Peroxisome proliferator-activated receptor alpha (Homo sapiens) (UniProt Q07869). As to the kind of experiment: qHTS assay for small molecule agonists of the peroxisome proliferator-activated receptor alpha (PPARalpha) signaling pathway (AID 651778). Also: % of control where 0% means no effect. As to conditions: PathHunter PPARalpha complementation, chemiluminescence, 6 h; max response: stronger effect = higher value. The gist of the method: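 Chemiluminescence from complemented enzyme reported PPARalpha activation in cells after 6 hr of compound treatment at 37 C. The detection reagent was incubated for 60 min at room temperature, and compounds were scored as agonists.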

The nature of test [12]: qHTS assay for small molecule agonists of the antioxidant response element (ARE) signaling pathway measured by Nrf2-dependant transcriptional activity (AID 720636; active = well fitted curve in the direction sought with a large enough effect in the repeat runs; an effect the other way counts as inactive or inconclusive;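 also: HepG2 cells with an ARE-driven luciferase reporter; % of control where 0% means no effect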). The gist of the method: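 Reporter gene assay, HepG2 ARE-luc: 16 hr compound, 37 C, 5% CO2; read-out luciferase luminescence.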
Test [13] in a line: qHTS assay for small molecule agonists of the antioxidant response element (ARE) signaling pathway measured by Nrf2-dependant transcriptional activity - cell viability counter screen (AID 720653; active = well fitted curve in the direction sought with a large enough effect in the repeat runs; an effect the other way counts as inactive or inconclusive; also: % is scaled to controls: 0 for no effect and ±100 for the full control effect). Particulars: ARE-bla HepG2 viability, CellTiter-Glo ATP luminescence, 16 h; max response: stronger effect = lower value. The method, boiled down: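 Cytotoxicity counter screen: intracellular ATP quantified by CellTiter-Glo luminescence in the same ARE-bla HepG2 plates, after 16 h compound exposure and a 2 h beta-lactamase substrate step.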

Test [14] can be described thus: qHTS assay for cell viability of HEK293 cells (AID 743288). Also: % is scaled to controls: 0 for no effect and ±100 for the full control effect; nearly all actives have a fitted effect of over 50% in size. Particulars: ATP luminescence (CellTiter-Glo), 18 h; max response: stronger effect = lower value. The method, boiled down: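 HEK293, 18 h, 37 C, ATP luminescence. Cells at 2,000/well were allowed at least 5 h to settle before dosing; CellTiter-Glo developed 30 min at RT.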
A short description of test [15]: qHTS assay for cell viability of the p53RE-bla HCT-116 cell line (AID 743292). Also: % is scaled to controls: 0 for no effect and ±100 for the full control effect; nearly all actives have a fitted effect of over 55% in size. The gist of the method: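 Readout: CellTiter-Glo luminescence after 30 min RT. Treatment: compounds in DMSO, 16 h, 37 C. Cells: CellSensor p53RE-bla HCT-116, 4,000/well, preincubated 5 h.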
Test [16] addresses Nuclear receptor subfamily 1 group I member 2 (Rattus norvegicus) (UniProt Q9R1A7). The test is described as follows: qHTS assay for small molecule activators of the rat pregnane X receptor (rPXR) signaling pathway (AID 651751; call rule not given here; also: 0% is about no effect). Particulars: rPXR reporter cells, luciferase (One-Glo), 24 h.
Test [17] is described as follows: qHTS assay for small molecule activators of the human pregnane X receptor (PXR) signaling pathway (AID 720659; call rule not given here; also: 0% is about no effect).
Test [18] has as its target Peroxisome proliferator-activated receptor gamma (Homo sapiens) (UniProt P37231). The test is described as follows: qHTS assay for small molecule agonists of peroxisome proliferator-activated receptor gamma signaling (AID 588536; active = well fitted curve in the direction sought with a large enough effect in the signal ratio, with a control signal flat, not every such curve was filed as active; the % refers to the signal ratio;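 also: 0% = DMSO basal wells and 100% = rosiglitazone at 2 µM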). The gist of the method:
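This is an agonist-mode beta-lactamase reporter assay in HEK293 PPAR-gamma-UAS-bla cells with 1% charcoal/dextran FBS. Compound titrations ran 16 h at 37 C before CCF4 detection. EC50 and efficacy are Hill fits scaled to 2 uM rosiglitazone (100%) and DMSO basal.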

Test [19] can be described thus: qHTS assay for small molecule agonists of retinoid X receptor alpha signaling (AID 588544; calls by dose curve;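 as to activation: 0% = DMSO basal wells and 100% = reference agonist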). Particulars: HEK293T RXRa-UAS-bla, beta-lactamase reporter, 18 h; 530 nm emission.
For test [20], the target named is Retinoic acid receptor RXR-alpha (Homo sapiens) (UniProt P19793). The description is as above.
Chain of Retinoic acid receptor RXR-alpha (Homo sapiens) (P19793 whole entry, looked up): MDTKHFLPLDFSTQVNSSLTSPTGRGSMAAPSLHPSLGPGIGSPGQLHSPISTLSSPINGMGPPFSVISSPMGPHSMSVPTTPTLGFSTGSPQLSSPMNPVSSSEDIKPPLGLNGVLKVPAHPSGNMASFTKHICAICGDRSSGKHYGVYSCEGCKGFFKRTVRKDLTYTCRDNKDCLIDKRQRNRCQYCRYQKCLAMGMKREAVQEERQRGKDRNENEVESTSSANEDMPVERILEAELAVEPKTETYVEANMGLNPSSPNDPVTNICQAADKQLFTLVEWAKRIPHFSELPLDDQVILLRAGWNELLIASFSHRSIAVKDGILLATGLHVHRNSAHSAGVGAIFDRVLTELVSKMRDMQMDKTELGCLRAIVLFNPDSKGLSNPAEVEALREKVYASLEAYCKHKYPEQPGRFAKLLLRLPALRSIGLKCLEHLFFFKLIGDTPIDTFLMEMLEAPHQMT

Chain of Nuclear receptor subfamily 1 group I member 2 (Rattus norvegicus) (Q9R1A7 whole entry, looked up): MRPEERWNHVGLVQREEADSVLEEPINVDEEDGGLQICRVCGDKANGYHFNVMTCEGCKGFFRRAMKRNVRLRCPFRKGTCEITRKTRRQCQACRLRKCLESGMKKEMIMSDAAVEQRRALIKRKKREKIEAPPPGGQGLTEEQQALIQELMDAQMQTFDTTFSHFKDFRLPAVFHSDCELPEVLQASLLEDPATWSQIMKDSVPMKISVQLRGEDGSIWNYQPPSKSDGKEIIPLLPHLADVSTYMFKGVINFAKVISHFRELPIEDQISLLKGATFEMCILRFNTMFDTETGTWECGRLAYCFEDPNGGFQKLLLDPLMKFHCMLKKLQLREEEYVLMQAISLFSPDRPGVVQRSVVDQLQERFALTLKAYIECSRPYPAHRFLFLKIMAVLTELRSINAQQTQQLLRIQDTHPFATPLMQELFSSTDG
Chain of Estrogen receptor (Homo sapiens) (P03372 whole entry, looked up): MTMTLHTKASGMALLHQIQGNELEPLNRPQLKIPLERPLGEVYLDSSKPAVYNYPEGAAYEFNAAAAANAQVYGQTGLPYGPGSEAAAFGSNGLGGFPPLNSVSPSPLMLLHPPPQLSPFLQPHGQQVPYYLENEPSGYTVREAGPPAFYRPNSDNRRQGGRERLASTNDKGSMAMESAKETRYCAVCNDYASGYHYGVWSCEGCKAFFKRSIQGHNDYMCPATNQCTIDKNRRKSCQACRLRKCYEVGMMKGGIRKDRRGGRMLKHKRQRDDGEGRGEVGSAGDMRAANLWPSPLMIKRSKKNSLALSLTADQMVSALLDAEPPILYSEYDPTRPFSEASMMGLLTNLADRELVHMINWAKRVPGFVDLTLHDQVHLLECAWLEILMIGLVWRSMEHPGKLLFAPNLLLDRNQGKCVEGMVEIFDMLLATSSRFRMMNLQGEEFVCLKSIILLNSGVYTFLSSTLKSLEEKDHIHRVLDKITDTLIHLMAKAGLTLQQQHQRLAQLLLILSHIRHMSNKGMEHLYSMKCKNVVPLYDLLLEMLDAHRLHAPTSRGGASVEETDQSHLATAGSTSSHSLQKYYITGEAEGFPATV
Chain of Peroxisome proliferator-activated receptor gamma (Homo sapiens) (P37231 whole entry, looked up): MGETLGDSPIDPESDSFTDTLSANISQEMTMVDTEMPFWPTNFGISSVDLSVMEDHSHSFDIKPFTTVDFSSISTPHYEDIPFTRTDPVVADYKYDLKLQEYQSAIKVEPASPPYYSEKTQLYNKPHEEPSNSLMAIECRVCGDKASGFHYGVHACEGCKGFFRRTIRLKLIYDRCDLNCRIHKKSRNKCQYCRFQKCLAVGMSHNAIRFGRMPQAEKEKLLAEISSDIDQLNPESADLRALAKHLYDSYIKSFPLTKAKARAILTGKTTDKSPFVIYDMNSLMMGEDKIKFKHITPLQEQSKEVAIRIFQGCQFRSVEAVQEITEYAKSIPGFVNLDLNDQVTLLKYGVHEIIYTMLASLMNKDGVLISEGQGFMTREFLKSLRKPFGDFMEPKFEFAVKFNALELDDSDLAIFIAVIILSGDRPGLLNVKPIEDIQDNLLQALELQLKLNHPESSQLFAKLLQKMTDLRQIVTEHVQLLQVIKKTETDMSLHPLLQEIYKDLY
Chain of Vitamin D3 receptor (Homo sapiens) (P11473 whole entry, looked up): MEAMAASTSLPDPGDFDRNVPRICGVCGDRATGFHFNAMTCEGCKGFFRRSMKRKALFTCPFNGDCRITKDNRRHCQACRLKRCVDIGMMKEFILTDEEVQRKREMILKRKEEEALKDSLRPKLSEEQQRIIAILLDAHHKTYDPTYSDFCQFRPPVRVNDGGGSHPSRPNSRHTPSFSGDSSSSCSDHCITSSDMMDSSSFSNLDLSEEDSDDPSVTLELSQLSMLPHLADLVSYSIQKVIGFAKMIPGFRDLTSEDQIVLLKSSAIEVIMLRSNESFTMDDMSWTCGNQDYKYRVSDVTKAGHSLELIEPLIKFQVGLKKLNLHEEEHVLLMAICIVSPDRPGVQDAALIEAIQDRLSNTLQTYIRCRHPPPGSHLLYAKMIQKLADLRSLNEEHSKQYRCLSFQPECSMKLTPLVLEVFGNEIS
Chain of Thyroid hormone receptor beta (Homo sapiens) (P10828 whole entry, looked up): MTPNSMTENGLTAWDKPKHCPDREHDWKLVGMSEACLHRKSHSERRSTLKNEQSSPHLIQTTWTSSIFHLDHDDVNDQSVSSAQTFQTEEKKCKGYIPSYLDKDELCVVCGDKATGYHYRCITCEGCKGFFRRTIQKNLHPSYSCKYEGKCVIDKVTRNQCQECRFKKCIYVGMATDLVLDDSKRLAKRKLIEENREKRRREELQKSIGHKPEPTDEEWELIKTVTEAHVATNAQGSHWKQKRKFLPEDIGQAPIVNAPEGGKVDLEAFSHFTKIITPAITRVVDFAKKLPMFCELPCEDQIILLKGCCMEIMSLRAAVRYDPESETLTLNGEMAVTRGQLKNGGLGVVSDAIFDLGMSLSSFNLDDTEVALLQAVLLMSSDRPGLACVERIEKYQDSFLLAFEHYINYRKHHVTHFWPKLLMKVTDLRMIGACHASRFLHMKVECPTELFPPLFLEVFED
Chain of Peroxisome proliferator-activated receptor alpha (Homo sapiens) (Q07869 whole entry, looked up): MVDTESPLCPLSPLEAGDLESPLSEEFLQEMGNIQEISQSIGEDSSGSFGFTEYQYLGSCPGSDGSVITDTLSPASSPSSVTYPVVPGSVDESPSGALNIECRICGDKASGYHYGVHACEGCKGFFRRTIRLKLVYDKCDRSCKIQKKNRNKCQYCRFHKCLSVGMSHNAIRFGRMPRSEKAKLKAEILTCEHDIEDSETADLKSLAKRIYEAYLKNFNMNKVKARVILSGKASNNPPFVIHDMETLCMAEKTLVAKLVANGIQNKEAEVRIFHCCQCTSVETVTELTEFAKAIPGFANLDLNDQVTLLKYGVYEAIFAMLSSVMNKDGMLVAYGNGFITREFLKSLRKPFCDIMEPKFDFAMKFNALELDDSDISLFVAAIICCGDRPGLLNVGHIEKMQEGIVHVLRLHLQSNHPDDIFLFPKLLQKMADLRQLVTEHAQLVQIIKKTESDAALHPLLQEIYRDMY
Chain of Peroxisome proliferator-activated receptor delta (Homo sapiens) (Q03181 whole entry, looked up): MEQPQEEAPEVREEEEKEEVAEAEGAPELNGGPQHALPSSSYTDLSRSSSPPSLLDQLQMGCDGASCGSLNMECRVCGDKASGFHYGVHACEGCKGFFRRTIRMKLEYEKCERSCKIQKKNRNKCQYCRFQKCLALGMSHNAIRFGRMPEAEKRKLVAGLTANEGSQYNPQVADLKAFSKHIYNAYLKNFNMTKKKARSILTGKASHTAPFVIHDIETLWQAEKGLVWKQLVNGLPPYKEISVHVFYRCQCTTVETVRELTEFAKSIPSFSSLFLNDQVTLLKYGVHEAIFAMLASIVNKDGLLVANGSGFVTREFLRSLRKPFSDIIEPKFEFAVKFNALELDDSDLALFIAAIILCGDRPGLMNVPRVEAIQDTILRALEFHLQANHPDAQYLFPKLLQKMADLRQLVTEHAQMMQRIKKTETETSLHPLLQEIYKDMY

On to `C[Si]1(C)O[Si](C)(C)O[Si](C)(C)O[Si](C)(C)O1`, for which the Potency entry in test [1], in [3], in test [4], in test [5], in test [12] and in test [15] was “inactive” throughout. Further, the max response was 8.31% in [2]; 1.41% in [6]; 6.05% (inactive) in [7]; -0.153% (inactive) in test [11]; 2.58% (inactive) in test [13]; 0.965% (inactive) in [14]. The max response in test [16] is 3.43% (inactive). Moreover, the activity change % (negative = inhibition) in [8] is 11% (inactive). The activation in test [9] is -2.06% (inactive); in test [10], -0.142% (inactive). The outcome in [17] was inactive.
Turning to `NNS(=O)(=O)c1ccc(Oc2ccc(S(=O)(=O)NN)cc2)cc1`, in test [1], the Potency is 447 nM (active). Moreover, the max response is 18.7% in test [2]; -6.27% in test [19]; -11.5% in test [6]; -7.05% (inactive) in test [7]; -6% (inactive) in test [11]; -13.9% (inactive) in [13]. In addition, the figures for the max response in [14] and in test [16] were 0.11% (inactive) and 8.65% (inactive), respectively. The Potency entry in test [3], in test [4], in test [20], in [12] and in test [15] was “inactive” each time. Besides, the call in test [18] and in test [17] was inactive. Moreover, in test [8], the activity change % (negative = inhibition) was -2.89% (inactive). Moreover, the results for the activation in [9] and in test [10] were -0.745% (inactive) and 0.263% (inactive), respectively.
For the compound `CCCCCCCC(=O)Oc1c(Br)cc(C#N)cc1Br`, the Potency result in [1], in [4], in test [20], in [5], in [12] and in test [15] was “inactive” throughout. Further, the compound was called inactive in [18] and in test [17]. Further, the max response in test [19] was -14.9%; in test [6], -5.85%; in test [7], -20.9% (inactive); in [13] it was 0.905% (inactive); in test [14] it was -6.14% (inactive); in [16], -8.28% (inactive). Also, the activity change % (negative = inhibition) in [8] is -2.51% (inactive). In test [9], the activation was 6.26% (inactive).
With `C=CC(=O)NC(C)(C)CS(=O)(=O)O`, the Potency entry in [1], in [3], in test [4], in test [20], in [12] and in [15] was “inactive” each time. The max response is 15.1% and -58.6% in test [2]; -14.1% and -12.4% in test [19]; 6.06% and 6.67% in [6]; -8.43% (inactive) and -30.3% (inactive) in test [7]; 2.58% (inactive) and -1.53% (inactive) in test [11]; -6.76% (inactive) and -9.12% (inactive) in [13]. The max response was -20.6% (inactive) and -8.34% (inactive) in test [14]; -5.7% (inactive) and -3.87% (inactive) in test [16]. In addition, the result in test [18] and in test [17] was inactive. Besides, in [8], the activity change % (negative = inhibition) is 13.1% (inactive) and 23.4% (inactive). Moreover, the activation is 2.63% (inactive) and -4% (inactive) in [9]; 1.15% (inactive) and -0.952% (inactive) in test [10].
With `CC(C)=CCC/C(C)=C\CO`, the max response in test [2] was 2.44%; in test [19], -16.1%; in [6], -11.3%; in test [7] it was -2.37% (inactive); in [13], -3.82% (inactive); in test [14], -0.935% (inactive). The max response in test [16] was 2.57% (inactive). Also, the Potency entry in test [3], in test [4], in [20], in [5], in test [12] and in test [15] was “inactive” each time. In addition, in [18], the compound was classed as inactive. The activity change % (negative = inhibition) in [8] is -2.03% (inactive). In addition, the activation in [9] is 1.13% (inactive); in test [10], 0.559% (inactive).
In the case of `CCCCCCCC(=O)OC`, the Potency entry in [1], in test [3], in test [4], in [20], in [5] and in [12] was “inactive” throughout. In addition, in test [15], the Potency result is “inactive”. Also, the max response is 18.8% in test [2]; 14.7% in test [19]; -15% in test [6]; -8.88% (inactive) in [7]; -3.16% (inactive) in [11]; 0.0694% (inactive) in test [13]. Further, the max response in test [14] was -6.4% (inactive); in test [16], 2.14% (inactive). Moreover, the compound was called inactive in [18] and in test [17]. Also, the activity change % (negative = inhibition) in test [8] is 13.2% (inactive). The activation is 3.63% (inactive) in [9] and -2.72% (inactive) in [10].
